According to PubChem BioAssay:
The source made the active and inactive calls. Unless noted, no rule for the calls is given here.

Assays:
[1] = system: Wnt5a (protein binding on small-molecule microarray); experiment: small molecules binding Wnt5a protein – biophysical, small-molecule microarray, 635/667 nm fluorescence, primary screen (AID 1142); settings: 635 nm fluorescence, higher = more signal;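 also: fluorescence read at 667 nm with signal to noise per printed feature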
[2] = ATP-based viability of Huh7 replicon cells – cell-based, CellTiter-Glo luminescence, basal, 48 h, cytotoxicity control for HCV replication inhibitor project, primary screen (AID 1143); settings: higher = more signal, called active from +8 up or from −8 down;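 also: Huh7 hepatoma cells carrying a hepatitis C replication reporter with no stimulus; test concentration not given here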
[3] = Pseudomonas biofilm growth suppression – PAO1 strain, BacTiter-Glo luminescence, LB-PBS, primary screen (AID 1144); settings: P. aeruginosa PAO1 biofilm, 12 h, higher = more signal
[4] = basal CRE-LacZ reporter activity in PC12 – cell-based, unstimulated, primary screen (AID 1145); settings: no forskolin, luminescence, 4.5 h, higher = more signal, called active from +8 up or from −8 down
[5] = forskolin-driven CRE-LacZ activity in PC12 – cell-based, CRE-LacZ reporter, forskolin-stimulated, primary screen (AID 1146); settings: luminescence, 4.5 h, higher = more signal, called active from +8 up or from −8 down;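 also: PC12 cells with 6xCRE LacZ reporter stimulated by forskolin 10 µM; beta-galactosidase reporter signal reflecting CREB driven transcription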
[6] = molecular target: Streptavidin (Streptomyces avidinii) (UniProt P22629); experiment: compounds binding control protein streptavidin – biophysical, small-molecule microarray, 635/667 nm fluorescence, artefact control for SMM compound annotation, primary screen (AID 1147); settings: higher = more signal;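 also: signal reflects streptavidin binding to arrayed compounds as a control protein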
Sequence of Streptavidin (Streptomyces avidinii) (P22629 whole entry, looked up): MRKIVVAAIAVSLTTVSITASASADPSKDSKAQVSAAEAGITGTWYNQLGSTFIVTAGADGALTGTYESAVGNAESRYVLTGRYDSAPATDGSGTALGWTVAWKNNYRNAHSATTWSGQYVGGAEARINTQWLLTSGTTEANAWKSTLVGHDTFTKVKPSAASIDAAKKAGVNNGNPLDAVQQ

[7] = probe aInhba binding on compound microarray – biochemical, small-molecule microarray, 635/667 nm fluorescence, primary screen (AID 1148); settings: higher = more signal;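 also: score merges 667nm spot fluorescence with signal-to-noise for antibody binding to printed compounds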
[8] = molecular target: Torsin-1A (Homo sapiens) (UniProt O14656); experiment: TOR1A wild-type binding on microarray – cell lysate, small-molecule microarray, lysate, 635/667 nm, primary screen (AID 1149); settings: COS7 hTOR1A-WT lysate, 635 nm fluorescence, higher = more signal
Sequence of Torsin-1A (Homo sapiens) (O14656 whole entry, looked up): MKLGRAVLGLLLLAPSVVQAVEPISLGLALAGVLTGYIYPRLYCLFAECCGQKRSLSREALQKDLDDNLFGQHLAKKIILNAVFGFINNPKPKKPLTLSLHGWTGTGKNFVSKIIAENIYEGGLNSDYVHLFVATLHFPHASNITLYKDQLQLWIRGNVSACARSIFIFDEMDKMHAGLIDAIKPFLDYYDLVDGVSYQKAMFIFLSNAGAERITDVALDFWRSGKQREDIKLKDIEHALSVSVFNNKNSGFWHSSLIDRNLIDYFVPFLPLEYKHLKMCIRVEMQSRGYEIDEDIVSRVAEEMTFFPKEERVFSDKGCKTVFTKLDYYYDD

[9] = molecular target: Torsin-1A (Homo sapiens) (UniProt O14656); experiment: torsin A mutant lysate binding on microarrays – cell lysate, small-molecule microarray, COS7 lysate, 635/667 nm fluorescence, primary screen (AID 1150); settings: COS7 hTOR1A mutant lysate, 635 nm fluorescence, higher = more signal;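 also: score pools 667 nm emission and signal to noise measuring lysate protein binding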
[10] = system: Sonic hedgehog protein (Shh); experiment: Sonic hedgehog microarray binding compounds – biochemical, small-molecule microarray, 635/667 nm fluorescence, primary screen (AID 1151); settings: 635 nm fluorescence, higher = more signal;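 also: Shh protein binding to compounds spotted on small-molecule microarray slides; score combines spot fluorescence intensity with signal-to-noise across triplicate slides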

Structure (SMILES)	composite z-score [1]	z-score [2]	z-score [3]	z-score [4]	z-score [5]	composite z-score [6]	composite z-score [7]	composite z-score [8]	composite z-score [9]	composite z-score [10]
NCCCCCNC(=O)[C@@H]1C[C@@H]2C(=O)N[C@@H](Cc3ccccc3)C(=O)N2[C@@H]1c1ccc(O)cc1	0.0588	0.0478 (inactive)	-0.35 (inactive)	0.281 (inactive)	-0.629 (inactive)	1.38	0.174	0.202	0.394	1.2
C=CC[C@]1(C(=O)NCCCOC)N=C(c2ccc(OCCCO)cc2)O[C@H]1c1ccccc1CN=[N+]=[N-]	1.11	-1.34 (inactive)	0.162 (inactive)	1.49 (inactive)	-1.41 (inactive)	0.828	0.149	0.883	0.749	-0.0138
COc1cc2c(cc1O)C(c1cccs1)N(C)CC2 (stereo not given)	-0.289	-0.0812 (inactive)	0.134 (inactive)	-0.374 (inactive)	-0.0678 (inactive)	-1.17	-0.218	-1.19	-0.597	-0.44
CO[C@H]1O[C@H](CO)[C@@H](OC(=O)Nc2ccc(C(F)(F)F)cc2)[C@H](OC(=O)Nc2ccc3c(c2)OCO3)[C@@H]1OC(=O)Nc1ccc2c(c1)OCO2	0.246	-4.31 (inactive)	0.999 (inactive)	0.652 (inactive)	-1.93 (inactive)	0.273	-0.157	1.81	1.23	0.57
COc1ccc(C#Cc2ccc3c(c2)[C@]2(C(=O)N3)[C@H](C(=O)NC[C@H](O)c3ccccc3)[C@H]3C(=O)O[C@H](c4ccccc4)[C@H](c4ccccc4)N3[C@@H]2c2ccc(O)cc2)cc1	0.288	-2.62 (inactive)	-1.1 (inactive)	-0.141 (inactive)	-0.301 (inactive)	0.539	-0.128	0.179	0.587	1.24
CN(C)CCCC[C@@H]1NC(=O)[C@H]2C[C@@H](C(=O)NCCCCCCN)[C@@H](c3ccc(O)cc3)N2C1=O	0.538	0.181 (inactive)	0.523 (inactive)	-0.256 (inactive)	-0.139 (inactive)	1.28	0.308	1.13	0.755	2.03
CC(C)NC(=O)[C@@]1(c2ccc([N+](=O)[O-])cc2)CC(=O)N(C2CCCCC2)[C@@H]1c1ccc(CO)cc1I	-0.0239	-4.27 (inactive)	1.11 (inactive)	1.04 (inactive)	-0.727 (inactive)	-0.154	0.0497	0.0498	0.242	-0.241
CC1CC/C=C\[C@H]2OC34C=CCN(Cc5ccccc5)C(=O)[C@H]3N(CCCO)C(=O)[C@@H]4C2C(=O)O1 (stereo not given in full)	-0.403	-0.667 (inactive)	0.446 (inactive)	-0.0778 (inactive)	0.776 (inactive)	-0.942	-0.206	-0.681	-1.56	-0.233
O=C1[C@@]23C=C(Br)[C@H](C[C@@H]2CCOC3)[C@@]12CO2	-0.0248	0.35 (inactive)	0.725 (inactive)	0.221 (inactive)	0.767 (inactive)	0.365	0.0792	0.441	0.219	0.534
O=C1C2C=CC(C(O)CCc3ccccc3)N(Nc3ccccc3F)C2C(=O)N1c1ccccc1 (stereo not given)	0.43	-0.381 (inactive)	-0.315 (inactive)	-0.331 (inactive)	0.654 (inactive)	0.787	0.131	0.204	0.538	0.366
COC(=O)[C@H](Cc1ccccc1)N[C@@H](/C=C/C1CC1)[C@H](O)Cc1ccccc1	1.2	-0.389 (inactive)	0.186 (inactive)	1.31 (inactive)	0.15 (inactive)	0.648	-0.231	0.324	0.341	-0.21
CCOC(=O)[C@H]1C/C=C/C[C@H](C(=O)OCC)C(=O)O[C@H]2[C@@H](OC)O[C@H](CO)[C@@H](OC(=O)c3c(OC)cccc3OC)[C@@H]2OC1=O	0.172	-4.57 (inactive)	0.0437 (inactive)	0.0816 (inactive)	1.33 (inactive)	0.475	-0.0501	0.292	0.209	1.44
COc1ccc(C(O)C2C=CC3C(=O)N(Cc4ccccc4)C(=O)C3N2n2cnnc2)cc1OCc1ccccc1 (stereo not given)	0.0401	-2.81 (inactive)	-2.01 (inactive)	-0.424 (inactive)	-0.0263 (inactive)	0.296	-0.0962	-0.476	0.562	-0.733
CO[C@H]1O[C@H](CO)[C@@H](OC(=O)Nc2cccc(F)c2)[C@H](OC(=O)Nc2ccccc2)[C@@H]1OC(=O)Nc1ccccc1	0.343	-5.79 (inactive)	-0.125 (inactive)	-0.459 (inactive)	-0.74 (inactive)	0.255	0.289	0.434	0.505	1.17
